Measured values from the supplement of paper PMC10849652.
The full data set covers some 7,900 targets. This sample favours those with a hit. About 0.6% of all pairs of compound and target were hits.

What was measured:
Test in all cases: log2 fold change, soluble protein after heating vs DMSO (PISA); higher = thermal stabilisation; K562 cells, 10 uM, 30 min; active = over 0.2 and 3.5 SD of the protein, either way, in both replicates (recomputed)
[1] = compound: COC1=CC=C(C=C1)CN2C=CC3=C2C=C(C=C3)C(=O)NO
How it was run: (§1)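 Quantification of soluble protein used TMTpro 16plex LC-MS/MS, with channel sums equalised. Samples were the supernatant after 21,000xg for 90 min of pooled aliquots from K562 cells (2×10^6 cells/mL) treated with 10 μM compound for 30 min, heated for 3 min over 48°C-58°C, and extracted in PBS with 0.5% NP-40 at 4°C. Values, from duplicates, describe thermal stability against control samples on a log2 fold-change scale.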

[2] = compound: CON(C)C(=O)N1N=C(c2cc(F)ccc2F)S[C@@]1(CCCN)c1ccccc1 [filanesib]
How it was run: as §1

[3] = compound: CO[C@H]1C[C@@H]2CC[C@@H](C)[C@@](O)(O2)C(=O)C(=O)N2CCCC[C@H]2C(=O)O[C@H]([C@H](C)C[C@@H]2CC[C@H](n3cnnn3)[C@H](OC)C2)CC(=O)[C@H](C)/C=C(\C)[C@@H](O)[C@@H](OC)C(=O)[C@H](C)C[C@H](C)/C=C/C=C/C=C/1C [zotarolimus]
How it was run: as §1

[4] = compound: COc1cc(C(=O)O)ccc1NC(=O)[C@@H]1N[C@@H](CC(C)(C)C)[C@](C#N)(c2ccc(Cl)cc2F)[C@H]1c1cccc(Cl)c1F [idasanutlin]
How it was run: as §1

[5] = compound: COc1cc(Nc2ncc3c(n2)-c2ccc(Cl)cc2C(c2c(F)cccc2OC)=NC3)ccc1C(=O)O [alisertib]
How it was run: as §1

[6] = compound: COc1cc2nc(-c3cc(F)ccc3O)nc(N[C@@H]3CNC[C@H]3C(C)(C)O)c2cc1OC
How it was run: as §1

[7] = compound: COc1cc2ncnc(Nc3ccc(F)c(Cl)c3)c2cc1OCCCN1CCOCC1 [gefitinib]
How it was run: as §1

[8] = compound: COc1cccc2cc(-c3nc([C@H]4CC[C@H](C(=O)O)CC4)n4ncnc(N)c34)[nH]c12
How it was run: as §1

[9] = compound: CS(=O)(=O)CCNCc1ccc(-c2ccc3ncnc(Nc4ccc(OCc5cccc(F)c5)c(Cl)c4)c3c2)o1 [lapatinib]
How it was run: as §1

[10] = compound: CS(=O)(=O)N1CCN(Cc2cc3nc(-c4cccc5[nH]ncc45)nc(N4CCOCC4)c3s2)CC1 [pictilisib]
How it was run: as §1

Measured: log2 fold change

UBE2S (UniProt Q16763)
UniProt Q16763, sequence (Q16763 whole entry, looked up): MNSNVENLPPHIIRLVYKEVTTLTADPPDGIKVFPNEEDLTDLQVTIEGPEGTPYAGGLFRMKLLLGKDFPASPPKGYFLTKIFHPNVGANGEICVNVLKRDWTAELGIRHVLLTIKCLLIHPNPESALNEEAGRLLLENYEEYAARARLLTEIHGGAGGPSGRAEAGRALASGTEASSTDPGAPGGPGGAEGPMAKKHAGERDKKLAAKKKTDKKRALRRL
inactive: [1] 0.003 | [2] 0.01 | [3] 0.045 | [4] -0.05 | [5] 0.015 | [6] 0.053 | [7] -0.009 | [8] 0.001 | [9] -0.035 | [10] 0.058

VARS2, A0A0G2JL52
inactive: [1] 0.061 | [2] -0.078 | [3] 0.001 | [4] -0.04 | [5] -0.01 | [6] -0.017 | [7] -0.009 | [8] 0.064 | [9] 0.022 | [10] 0.024

TXNL4B (UniProt Q9NX01)
UniProt Q9NX01, sequence (Q9NX01 whole entry, looked up): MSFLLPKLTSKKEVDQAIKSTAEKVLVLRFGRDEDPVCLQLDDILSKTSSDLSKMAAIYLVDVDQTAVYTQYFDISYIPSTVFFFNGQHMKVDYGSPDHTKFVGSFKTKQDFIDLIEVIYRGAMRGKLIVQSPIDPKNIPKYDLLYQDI
inactive: [1] 0.011 | [2] -0.034 | [3] -0.008 | [4] -0.147 | [5] 0.097 | [6] 0.106 | [7] 0.042 | [8] -0.064 | [9] -0.003 | [10] -0.003

UNC119B (UniProt A6NIH7)
UniProt A6NIH7, sequence (A6NIH7 whole entry, looked up): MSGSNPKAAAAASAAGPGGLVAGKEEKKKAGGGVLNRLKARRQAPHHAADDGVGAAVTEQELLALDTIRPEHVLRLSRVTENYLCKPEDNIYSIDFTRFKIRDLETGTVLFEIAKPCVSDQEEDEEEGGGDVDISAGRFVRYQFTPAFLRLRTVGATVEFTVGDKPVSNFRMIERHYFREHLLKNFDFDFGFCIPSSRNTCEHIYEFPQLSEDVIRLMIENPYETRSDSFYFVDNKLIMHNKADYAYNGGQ
inactive: [1] -0.232 | [2] 0.059 | [3] 0.074 | [4] -0.034 | [5] -0.185 | [6] 0.069 | [7] 0.116 | [8] -0.002 | [9] 0.06 | [10] 0.092

TMEM263 (UniProt Q8WUH6)
inactive: [1] -0.096 | [3] -0.038 | [4] -0.09 | [5] -0.043 | [7] -0.042 | [8] 0.065 | [9] -0.045 | [10] -0.208
active: [2] -0.654 | [6] -0.789

UBAP2L isoform 1 (UniProt Q14157)
UniProt Q14157, sequence (Q14157 whole entry, looked up): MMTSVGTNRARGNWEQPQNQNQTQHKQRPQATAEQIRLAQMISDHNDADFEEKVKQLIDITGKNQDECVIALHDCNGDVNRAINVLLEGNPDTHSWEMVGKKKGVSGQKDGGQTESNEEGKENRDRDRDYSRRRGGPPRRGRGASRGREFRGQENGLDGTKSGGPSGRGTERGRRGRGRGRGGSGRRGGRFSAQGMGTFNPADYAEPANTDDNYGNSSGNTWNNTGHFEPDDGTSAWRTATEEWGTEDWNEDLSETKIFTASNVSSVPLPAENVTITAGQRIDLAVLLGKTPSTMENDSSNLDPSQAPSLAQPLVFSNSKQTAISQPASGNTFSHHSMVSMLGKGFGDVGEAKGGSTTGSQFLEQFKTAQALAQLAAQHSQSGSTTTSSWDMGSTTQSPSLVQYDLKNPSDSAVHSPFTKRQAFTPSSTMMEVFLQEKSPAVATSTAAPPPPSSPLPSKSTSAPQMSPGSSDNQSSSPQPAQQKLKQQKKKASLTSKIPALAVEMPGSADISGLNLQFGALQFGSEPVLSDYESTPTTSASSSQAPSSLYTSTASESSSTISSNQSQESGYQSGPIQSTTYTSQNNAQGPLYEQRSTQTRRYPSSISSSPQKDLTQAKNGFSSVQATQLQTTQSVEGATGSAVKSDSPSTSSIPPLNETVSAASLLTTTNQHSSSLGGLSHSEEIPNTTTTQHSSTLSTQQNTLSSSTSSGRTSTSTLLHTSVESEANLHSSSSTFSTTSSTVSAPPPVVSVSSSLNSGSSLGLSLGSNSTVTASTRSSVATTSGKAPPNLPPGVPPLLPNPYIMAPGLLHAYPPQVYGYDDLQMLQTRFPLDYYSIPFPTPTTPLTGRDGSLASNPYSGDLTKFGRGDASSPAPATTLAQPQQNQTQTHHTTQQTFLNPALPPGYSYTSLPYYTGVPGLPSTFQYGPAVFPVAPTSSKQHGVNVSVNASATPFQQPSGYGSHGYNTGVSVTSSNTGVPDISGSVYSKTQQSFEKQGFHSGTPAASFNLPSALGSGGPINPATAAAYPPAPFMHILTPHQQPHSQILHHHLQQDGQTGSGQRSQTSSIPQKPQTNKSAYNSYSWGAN
inactive: [1] 0.016 | [2] -0.014 | [3] 0.011 | [4] 0.059 | [5] -0.05 | [6] 0.213 | [7] 0.074 | [8] 0.103 | [9] -0.248 | [10] -0.114

VTI1A (UniProt Q96AJ9)
inactive: [1] 0.014 | [2] -0.015 | [3] -0.024 | [4] -0.023 | [5] -0.039 | [6] -0.003 | [7] 0.024 | [8] 0 | [9] 0.021 | [10] -0.022

WDR61 (UniProt Q9GZS3)
inactive: [1] -0.121 | [2] -0.031 | [3] 0.008 | [4] -0.05 | [5] -0.082 | [6] 0.14 | [7] -0.035 | [8] 0.065 | [9] -0.104 | [10] 0.042

TNFRSF10A (UniProt O00220)
active: [10] 0.304
inactive: [1] -0.046 | [2] 0.028 | [3] -0.035 | [4] 0.058 | [5] -0.021 | [6] 0.024 | [7] -0.012 | [8] -0.002 | [9] -0.073

WASHC2A (UniProt Q641Q2)
inactive: [1] 0.007 | [2] 0.019 | [3] -0.053 | [4] 0.063 | [5] -0.065 | [6] -0.011 | [7] -0.009 | [8] -0.005 | [9] 0.02 | [10] 0.038

UBE4B isoform 4 (UniProt O95155)
inactive: [1] 0.04 | [2] -0.009 | [3] -0.008 | [4] -0.031 | [5] -0.035 | [6] 0.021 | [7] -0.048 | [8] 0.021 | [9] -0.01 | [10] 0.063

XPO1 (UniProt O14980)
inactive: [1] 0.074 | [2] -0.121 | [3] 0.004 | [4] -0.123 | [5] -0.003 | [6] 0.023 | [7] -0.032 | [8] 0.001 | [9] -0.023 | [10] -0.071

TPP1 (UniProt O14773)
UniProt O14773, sequence (O14773 whole entry, looked up): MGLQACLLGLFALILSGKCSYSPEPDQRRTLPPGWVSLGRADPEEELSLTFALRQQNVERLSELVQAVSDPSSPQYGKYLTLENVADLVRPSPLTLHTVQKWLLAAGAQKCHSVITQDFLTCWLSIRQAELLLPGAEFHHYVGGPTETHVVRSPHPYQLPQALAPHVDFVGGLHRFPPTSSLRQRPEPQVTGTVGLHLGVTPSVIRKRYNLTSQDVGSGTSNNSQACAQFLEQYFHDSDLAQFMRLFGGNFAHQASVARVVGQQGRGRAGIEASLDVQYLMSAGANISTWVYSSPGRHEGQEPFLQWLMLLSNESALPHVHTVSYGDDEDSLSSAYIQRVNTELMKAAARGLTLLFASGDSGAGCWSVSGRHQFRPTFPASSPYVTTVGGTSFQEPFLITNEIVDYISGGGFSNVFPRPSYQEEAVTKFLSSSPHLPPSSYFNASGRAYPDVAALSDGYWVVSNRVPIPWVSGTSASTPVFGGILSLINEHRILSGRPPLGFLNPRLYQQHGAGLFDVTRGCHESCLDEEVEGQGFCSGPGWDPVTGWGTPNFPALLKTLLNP
inactive: [1] 0.024 | [2] -0.175 | [3] 0 | [4] -0.008 | [5] 0.168 | [6] -0.072 | [7] -0.039 | [8] 0.087 | [9] -0.026 | [10] 0.011

USP7 (UniProt Q93009)
inactive: [1] 0.034 | [2] -0.14 | [3] -0.007 | [4] -0.053 | [5] 0.144 | [6] 0.039 | [7] 0.04 | [8] 0.019 | [9] -0.029 | [10] 0.002

WASHC5 (UniProt Q12768)
inactive: [1] -0.059 | [2] -0.017 | [3] 0.043 | [4] 0.034 | [5] -0.088 | [6] 0.083 | [7] 0.044 | [8] -0.021 | [9] -0.024 | [10] -0.05

VTA1 (UniProt Q9NP79)
UniProt Q9NP79, sequence (Q9NP79 whole entry, looked up): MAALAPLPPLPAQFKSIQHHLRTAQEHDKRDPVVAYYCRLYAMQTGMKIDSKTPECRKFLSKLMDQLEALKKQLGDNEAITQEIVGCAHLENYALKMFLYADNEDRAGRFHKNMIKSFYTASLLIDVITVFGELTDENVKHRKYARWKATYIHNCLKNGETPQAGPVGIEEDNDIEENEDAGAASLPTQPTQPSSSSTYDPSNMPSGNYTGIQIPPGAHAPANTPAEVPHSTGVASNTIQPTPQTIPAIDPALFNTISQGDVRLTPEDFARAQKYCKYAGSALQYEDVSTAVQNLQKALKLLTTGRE
inactive: [1] -0.01 | [2] -0.033 | [3] 0.044 | [4] -0.094 | [5] -0.014 | [6] 0.056 | [7] -0.003 | [8] -0.008 | [9] -0.014 | [10] 0.006

WDR7 (UniProt Q9Y4E6)
inactive: [1] -0.04 | [2] 0.084 | [3] 0.045 | [4] -0.016 | [5] -0.076 | [6] -0.102 | [7] -0.027 | [8] -0.074 | [9] 0.003 | [10] -0.097

TRIP10 isoform 2 (UniProt Q15642)
inactive: [1] -0.032 | [2] -0.213 | [3] 0.013 | [4] 0.128 | [5] -0.029 | [6] 0.109 | [7] 0.062 | [8] -0.09 | [9] -0.083 | [10] 0.06

TMEM161B (UniProt Q8NDZ6)
inactive: [1] -0.055 | [2] -0.008 | [3] -0.035 | [4] -0.16 | [5] 0.006 | [6] 0.013 | [7] 0.087 | [8] -0.015 | [9] -0.056 | [10] 0.097

TSG101 (UniProt Q99816)
inactive: [1] 0 | [2] -0.07 | [3] 0.029 | [4] -0.031 | [5] -0.049 | [6] 0.007 | [7] 0.011 | [8] 0.016 | [9] -0.013 | [10] 0.025

U2AF1 isoform 2 (UniProt Q01081)
inactive: [1] 0.165 | [2] 0.034 | [3] 0.043 | [4] 0.055 | [5] -0.019 | [6] 0.06 | [7] 0.036 | [8] 0.045 | [9] 0 | [10] 0.069

TTI1 (UniProt O43156)
UniProt O43156, sequence (O43156 whole entry, looked up): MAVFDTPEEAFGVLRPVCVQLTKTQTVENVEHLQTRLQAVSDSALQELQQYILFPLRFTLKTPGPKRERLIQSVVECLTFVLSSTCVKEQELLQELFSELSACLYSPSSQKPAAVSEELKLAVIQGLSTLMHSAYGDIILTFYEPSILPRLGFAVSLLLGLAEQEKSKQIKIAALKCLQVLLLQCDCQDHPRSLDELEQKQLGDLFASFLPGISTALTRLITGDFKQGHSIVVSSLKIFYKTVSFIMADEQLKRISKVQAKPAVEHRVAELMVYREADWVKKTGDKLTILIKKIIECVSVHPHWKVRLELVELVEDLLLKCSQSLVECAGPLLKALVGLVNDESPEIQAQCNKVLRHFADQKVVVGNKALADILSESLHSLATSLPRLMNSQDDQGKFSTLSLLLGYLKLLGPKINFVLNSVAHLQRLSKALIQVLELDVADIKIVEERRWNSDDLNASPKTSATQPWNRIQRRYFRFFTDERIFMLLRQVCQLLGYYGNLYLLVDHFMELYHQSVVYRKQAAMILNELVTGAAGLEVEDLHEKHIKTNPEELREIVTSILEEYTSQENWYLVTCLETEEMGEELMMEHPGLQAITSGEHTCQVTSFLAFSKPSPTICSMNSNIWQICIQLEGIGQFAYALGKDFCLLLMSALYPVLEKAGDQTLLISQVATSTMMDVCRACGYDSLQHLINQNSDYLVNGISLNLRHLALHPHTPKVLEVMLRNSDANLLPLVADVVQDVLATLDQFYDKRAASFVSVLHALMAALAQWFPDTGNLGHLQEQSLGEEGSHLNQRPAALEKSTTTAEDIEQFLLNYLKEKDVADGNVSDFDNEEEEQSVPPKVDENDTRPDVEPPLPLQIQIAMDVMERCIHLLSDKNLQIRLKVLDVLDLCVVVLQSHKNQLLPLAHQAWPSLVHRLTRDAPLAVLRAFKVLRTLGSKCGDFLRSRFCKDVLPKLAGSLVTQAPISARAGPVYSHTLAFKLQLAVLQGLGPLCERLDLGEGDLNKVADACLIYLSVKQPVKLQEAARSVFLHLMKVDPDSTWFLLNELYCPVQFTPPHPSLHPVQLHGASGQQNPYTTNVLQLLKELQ
inactive: [1] -0.031 | [2] 0.081 | [3] 0.091 | [4] -0.097 | [5] -0.112 | [6] 0.02 | [7] -0.057 | [8] -0.019 | [9] -0.008 | [10] 0.049

UCHL5 (UniProt Q9Y5K5)
inactive: [1] 0.023 | [2] -0.035 | [3] 0.026 | [4] -0.044 | [5] -0.048 | [6] 0.04 | [7] 0.008 | [8] -0.031 | [9] -0.023 | [10] 0.012

TOMM5 isoform 2 (UniProt Q8N4H5)
UniProt Q8N4H5, sequence (Q8N4H5 whole entry, looked up): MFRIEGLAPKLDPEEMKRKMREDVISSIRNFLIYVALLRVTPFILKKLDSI
inactive: [1] -0.027 | [2] 0.079 | [3] 0.045 | [4] 0.137 | [5] -0.141 | [6] -0.021 | [7] 0.073 | [8] 0.044 | [9] -0.016 | [10] -0.086

TOE1 (UniProt Q96GM8)
inactive: [1] -0.06 | [2] 0.246 | [3] 0.023 | [4] 0.032 | [5] -0.075 | [6] 0.039 | [7] 0.014 | [8] -0.162 | [9] 0.076 | [10] -0.054

U2AF2 (UniProt P26368)
inactive: [1] 0.038 | [2] 0.071 | [3] 0.018 | [4] 0.042 | [5] -0.089 | [6] 0.014 | [7] 0.028 | [8] 0.074 | [9] -0.013 | [10] 0.013

TMEM63B (UniProt Q5T3F8)
UniProt Q5T3F8, sequence (Q5T3F8 whole entry, looked up): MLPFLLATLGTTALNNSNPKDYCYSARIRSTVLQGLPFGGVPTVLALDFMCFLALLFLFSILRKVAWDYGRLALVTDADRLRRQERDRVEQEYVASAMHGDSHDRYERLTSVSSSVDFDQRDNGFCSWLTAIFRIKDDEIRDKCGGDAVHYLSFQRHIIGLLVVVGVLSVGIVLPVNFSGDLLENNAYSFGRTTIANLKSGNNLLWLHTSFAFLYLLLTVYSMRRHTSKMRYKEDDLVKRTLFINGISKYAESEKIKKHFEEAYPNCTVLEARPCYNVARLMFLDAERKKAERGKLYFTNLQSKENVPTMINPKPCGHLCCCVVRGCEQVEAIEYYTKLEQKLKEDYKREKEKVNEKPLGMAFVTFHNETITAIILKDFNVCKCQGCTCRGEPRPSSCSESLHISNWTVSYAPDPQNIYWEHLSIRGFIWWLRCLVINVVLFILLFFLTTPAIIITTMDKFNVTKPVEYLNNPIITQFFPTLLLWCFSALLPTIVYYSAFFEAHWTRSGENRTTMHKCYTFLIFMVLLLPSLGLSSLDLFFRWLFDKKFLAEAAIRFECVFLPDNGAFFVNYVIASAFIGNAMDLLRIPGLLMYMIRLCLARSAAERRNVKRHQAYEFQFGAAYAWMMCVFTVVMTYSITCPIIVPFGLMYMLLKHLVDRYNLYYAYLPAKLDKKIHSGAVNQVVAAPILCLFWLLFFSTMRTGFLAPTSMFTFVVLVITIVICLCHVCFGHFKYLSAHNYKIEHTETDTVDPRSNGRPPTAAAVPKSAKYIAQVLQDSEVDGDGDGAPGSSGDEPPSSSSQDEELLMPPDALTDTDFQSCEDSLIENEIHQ
inactive: [1] -0.125 | [2] -0.089 | [3] -0.018 | [4] 0.011 | [5] -0.037 | [6] -0.028 | [7] -0.03 | [8] -0.028 | [9] 0.032 | [10] 0.003

WAPL isoform 3 (UniProt Q7Z5K2)
inactive: [1] 0.052 | [2] -0.009 | [3] 0.128 | [4] -0.027 | [5] 0.038 | [6] -0.273 | [7] -0.006 | [8] -0.003 | [9] 0 | [10] 0.027

USP34 (UniProt Q70CQ2)
inactive: [1] 0.021 | [2] 0.011 | [3] -0.03 | [4] -0.239 | [5] 0.021 | [6] 0 | [7] -0.024 | [8] -0.073 | [9] 0.011 | [10] 0.135

UBE2Q1 (UniProt Q7Z7E8)
inactive: [1] -0.09 | [2] -0.042 | [3] 0.022 | [4] 0.006 | [5] -0.055 | [6] 0.012 | [7] -0.02 | [8] -0.044 | [9] 0.01 | [10] 0.039

TMTC3 (UniProt Q6ZXV5)
inactive: [1] -0.092 | [2] 0.01 | [3] 0.006 | [4] -0.03 | [5] 0.105 | [6] -0.085 | [7] -0.007 | [8] -0.041 | [9] 0.053 | [10] 0.032

WARS2 (UniProt Q9UGM6)
UniProt Q9UGM6, sequence (Q9UGM6 whole entry, looked up): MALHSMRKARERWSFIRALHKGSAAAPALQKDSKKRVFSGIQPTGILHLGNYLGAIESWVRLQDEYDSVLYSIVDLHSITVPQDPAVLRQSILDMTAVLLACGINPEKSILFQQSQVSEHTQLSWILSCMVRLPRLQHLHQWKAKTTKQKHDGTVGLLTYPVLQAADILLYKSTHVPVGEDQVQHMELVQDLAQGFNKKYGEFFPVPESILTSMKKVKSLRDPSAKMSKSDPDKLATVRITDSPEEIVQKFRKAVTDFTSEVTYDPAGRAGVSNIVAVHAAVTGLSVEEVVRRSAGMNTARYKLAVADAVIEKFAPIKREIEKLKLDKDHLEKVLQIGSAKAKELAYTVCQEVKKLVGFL
inactive: [1] -0.072 | [2] -0.089 | [3] -0.034 | [4] 0.014 | [5] -0.025 | [6] 0.062 | [7] -0.035 | [8] 0 | [9] -0.127 | [10] 0.037

TXNRD1 (UniProt Q16881)
inactive: [1] 0.018 | [2] -0.101 | [3] 0.006 | [4] -0.144 | [5] -0.012 | [6] -0.023 | [7] 0.026 | [8] 0.052 | [9] -0.055 | [10] 0.062

USP9X (UniProt Q93008)
inactive: [1] -0.02 | [2] -0.017 | [3] 0.018 | [4] -0.096 | [5] -0.02 | [6] 0.029 | [7] -0.007 | [8] -0.008 | [9] -0.027 | [10] -0.033
